Bim-Mcl-1: human Bim-Mcl-1 interaction inhibition; Bead-based flow cytometry, Bim peptide-Mcl-1 binding; inhibition, % at 10 µM; hit rate 0.1% among 190,000; Q07820; in the data active = inhibition above about 40%
Mcl1 Bid PPI: disrupts binding of human Mcl-1 to Bid peptide. Q07820. TR-FRET Mcl-1/Bid-Dy647 peptide binding, 1536-well. inhibition, % at 21.7 µM. hit rate 0.97% among 220,000. AID 1021;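 active = compounds that cut the binding signal by more than half at the single screening dose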;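 note: His-tagged Mcl-1 with europium anti-His antibody binding Bid BH3 peptide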
MCL1-BIM inh: MCL1-BIM-BH3 interaction inhibition (human) | AID 2057 | GST-MCL1 / FITC-Bim-BH3 fluorescence polarization | inhibition, % at 10.9 µM | Q07820 | hit rate 0.68% among 320,000;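 active = inhibition above the mean inhibition of all tested compounds plus 3 SD, set per campaign, cut at about 40% in these data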;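 note: higher means more loss of mP so more displacement of Bim peptide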
eIF4E-4G inh: eIF4E/eIF4G interaction inhibition in translation initiation; TR-FRET eIF4E-eIF4GI(517-606) binding, 2 h; AID 782; P63073+Q04637; inhibition, % at 21.7 µM; hit rate 0.37% among 220,000;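 active = inhibition above about 30%, limit read from the data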
Mcl1 Noxa PPI: Mcl-1/Noxa interaction inhibition | Q07820 | TR-FRET Mcl-1/Noxa peptide binding, 2 h | inhibition, % at 21.7 µM | hit rate 1.5% among 220,000 | AID 1022;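 active = compounds that cut the protein-peptide binding signal by more than 50% relative to plate controls in a single-dose test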;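 note: His-tagged Mcl-1 with rhodamine Noxa BH3 peptide and terbium anti-His antibody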
14-3-3 Bad PPI: disrupts binding of bovine 14-3-3 zeta to phospho-Bad peptide. P63103. TR-FRET 14-3-3zeta/Dy647-pBad peptide displacement, 1 h. inhibition, % at 21.7 µM. hit rate 0.71% among 220,000. AID 781;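 active = inhibition above about 70%, limit read from the data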
Large screens that a line does not name were inactive; [ ] = dose if it differs, or a comment. Shown are actives, neighbours in structure and some others; about 2.6% of the full set was active somewhere.

O=C(/C=C/Nc1ccc(Cc2ccc(N/C=C/C(=O)C(F)(F)F)cc2)cc1)C(F)(F)F	none
CC1OC(OC2C(OC3C(O[C@H]4CC[C@]5(C)C6C=C[C@]78OC[C@@]9(CC[C@@H](C)[C@H](C)C97)[C@H](O)C[C@@]8(C)[C@]6(C)CC[C@H]5C4(C)C)OC(C)C(O)C3O)OC(CO)C(O)C2O)C(O)C(O)C1O (some centres not stated)	eIF4E-4G inh 56 (no result: Bim-Mcl-1, MCL1-BIM inh)
CCN(CC(=O)NCc1cccs1)C(=O)c1ccc(NS(=O)(=O)c2ccc(F)cc2)cc1	none (no result: Bim-Mcl-1, Mcl1 Bid PPI, eIF4E-4G inh, Mcl1 Noxa PPI, 14-3-3 Bad PPI)
COc1ccc(Nc2nc(Nc3ccc(OC)cc3OC)nc(N3CCN(C)CC3)n2)c(OC)c1	none
COc1ccc(/C=C2\SC(=S)N(C(Cc3ccccc3)C(=O)O)C2=O)cc1 (configuration not stated)	none (no result: MCL1-BIM inh)
CCOC(=O)c1cc2occc2n1CC(=O)NC1CCCCC1C (configuration not stated)	Mcl1 Bid PPI 99
Fc1ccc(N=c2ssnc2Cl)c(F)c1	eIF4E-4G inh 51.4
CCN(CC)S(=O)(=O)c1ccc(NC(=O)Nc2cccc(C(F)(F)F)c2)cc1	Mcl1 Bid PPI 101
CCN(CC)CCOc1cc2c(nn1)Oc1ccccc1N2C	Mcl1 Bid PPI 54, 14-3-3 Bad PPI 83
Nn1c(SCC(=O)Nc2ccc(OC(F)F)cc2)nnc(Cc2ccccc2)c1=O	none (no result: Bim-Mcl-1, Mcl1 Bid PPI, eIF4E-4G inh, Mcl1 Noxa PPI, 14-3-3 Bad PPI)
c1cncc(-c2nc(-c3ccco3)cs2)c1	14-3-3 Bad PPI 73
COc1ccc(NC(=O)c2ccccc2N(Cc2ccccc2)S(C)(=O)=O)cc1	Mcl1 Noxa PPI 83.2
COc1ccc(CN2CCN(C(=O)CC(C)C)CC2)c2ccccc12	14-3-3 Bad PPI 83
Cc1ccc(Nc2nc3ccccc3s2)c(C)c1	none
Brc1ccc(-n2cc(-c3ccccc3)c3c(NN4CCOCC4)ncnc32)cc1	none
Cc1nc2ccccc2n1CSc1ccccc1	Bim-Mcl-1 42
O=C(NCc1nnc(SCC(=O)N2CCOCC2)o1)c1c(F)cccc1Cl	Mcl1 Bid PPI 77.3
Cc1ccc(NC(=O)CSc2nc3[nH]ncc3c(=O)[nH]2)c(C)c1	none
O=C(O)CC(NC(=O)COc1ccc(Cl)cc1Cl)C(=O)O (configuration not stated)	Mcl1 Bid PPI 72
O=C(CN(C(=O)c1csnn1)c1cccc(Cl)c1)NC1CCCCC1	none (no result: Bim-Mcl-1, Mcl1 Bid PPI, eIF4E-4G inh, Mcl1 Noxa PPI, 14-3-3 Bad PPI)
COc1ccc(OC)c(NC(=O)CSc2ncnc3c2cnn3-c2ccccc2Cl)c1	none
CCN1/C(=C/C=C/C=C/c2sc3ccccc3[n+]2CC)Sc2ccccc21	MCL1-BIM inh 140 (no result: Bim-Mcl-1)
Cc1cc(C(=O)NC2CCCc3c2cnn3-c2ccc(C(C)(C)C)cc2)n[nH]1 (configuration not stated)	none (no result: Bim-Mcl-1, Mcl1 Bid PPI, eIF4E-4G inh, Mcl1 Noxa PPI, 14-3-3 Bad PPI)
Clc1ccc(N=c2ssnc2Cl)cc1	eIF4E-4G inh 30.7[fluorescence artefact?]
O=[N+]([O-])c1ccc2c(c1)ncn2-c1ccccc1	Mcl1 Bid PPI 82.4
CSc1ccc(CN2CCC(C(=O)NCc3ccc(C)cc3)CC2)cc1	Mcl1 Bid PPI 50
COc1ccc(CNC(=O)COC(=O)/C=C/c2cccc(Br)c2)cc1OC	none
N#Cc1c(-n2cccc2/C=N/O)sc2c1CCCC2	none
COc1cc(O)cc2cc3c(c(O)c12)C(=O)CC(C)(O)O3 (configuration not stated)	MCL1-BIM inh 43, eIF4E-4G inh 71 (no result: Bim-Mcl-1)
Cc1ccc(N2CC(C(=O)N3CCC(C(=O)Nc4nnc(C(C)(C)C)s4)CC3)CC2=O)cc1 (configuration not stated)	none (no result: Bim-Mcl-1, Mcl1 Bid PPI, eIF4E-4G inh, Mcl1 Noxa PPI, 14-3-3 Bad PPI)
COc1ccc(C(=O)NCc2ccncc2)cc1S(=O)(=O)NCc1ccc(Cl)cc1	none (no result: Bim-Mcl-1, Mcl1 Bid PPI, eIF4E-4G inh, Mcl1 Noxa PPI, 14-3-3 Bad PPI)
COc1ccc(/C=N/NC(=O)c2nnn(-c3nonc3N)c2CN(C)c2ccccc2)cc1	none (no result: Bim-Mcl-1, Mcl1 Bid PPI, eIF4E-4G inh, Mcl1 Noxa PPI, 14-3-3 Bad PPI)
